The values that follow come from PubChem BioAssay (EPA / NIEHS).

SMILES strings stand for the structures. Inconclusive results are not listed. Calls of active or inactive are those of the source. The calls were made as follows, unless noted: active = hit-call score of the fitted dose curve at least 0.9, where 1 is the maximum; inactive = score below 0.9.

Assay [1] addresses Oxysterols receptor LXR-alpha (Homo sapiens) (UniProt Q13133). Description: ATG_LXRa_TRANS: Attagene TRANS-FACTORIAL HepG2 Assay for human Liver X Receptor alpha (LXRa) (AID 2282980; active = hit-call score of the fitted dose curve at least 0.9, where 1 is the maximum). The conditions noted are these: HepG2 Attagene TRANS reporter, LXRa transactivation. The procedure, abridged:
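In this multiplexed TRANS system, compounds act on HepG2 cells carrying GAL4-UAS reporter units and a receptor-GAL4 fusion for 24 h. Induced reporter RNA is amplified, fluorescently labelled and sized by capillary electrophoresis, with DMSO as baseline.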

Assay [2] can be described thus: ATG_M_32_TRANS: Attagene TRANS-FACTORIAL HepG2 Assay for M32 Transcription Factor (Internal Marker) (AID 2282984; active = hit-call score of the fitted dose curve at least 0.9, where 1 is the maximum;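 also: transcript level of a background control reporter unit measured by RT-PCR and capillary electrophoresis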). Particulars: HepG2 Attagene TRANS M32 internal marker reporter. The method in brief:
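Measures reporter mRNA induction in human HepG2 liver cells after 24 h chemical treatment. Transcripts from transiently transfected GAL4-UAS reporter units are amplified, fluorescently labelled and sized by capillary electrophoresis; gain of signal relative to DMSO.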

In assay [3] the target is Nuclear receptor subfamily 4 group A member 2 (Homo sapiens) (UniProt P43354). Nature of the assay: ATG_NURR1_TRANS: Attagene TRANS-FACTORIAL HepG2 Assay for human Nuclear Receptor Related Protein 1 (NURR1) (AID 2282985; active = hit-call score of the fitted dose curve at least 0.9, where 1 is the maximum). Particulars: HepG2 Attagene TRANS reporter, mRNA readout. The procedure, abridged: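 Transient transfection of HepG2, human liver cells, with multiple GAL4-UAS reporter transcription units. Cells dosed 24 h, RNA isolated, reverse-transcribed, PCR-amplified, FAM-labelled, HpaI-digested, sized by capillary electrophoresis. DMSO served as negative control.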

Assay [4] has as its target Transcriptional activator Myb (Homo sapiens) (UniProt P10242). Nature of the assay: ATG_Myb_CIS: Attagene CIS-FACTORIAL HepG2 Assay for human Myeloblastosis (Myb) Proto-Oncogene Transcription Factor (AID 2282986). The conditions noted are these: HepG2 Attagene CIS-FACTORIAL Myb reporter transcription; actives raise or lower the signal. The method in brief: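 Steps: transfect HepG2 with cis-regulated reporter units; dose with chemical for 24 h; isolate RNA, reverse-transcribe, PCR-amplify and FAM-label reporter sequences; digest with HpaI; resolve by capillary electrophoresis. Activity fitted in both directions relative to DMSO.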

In assay [5] the target is Nuclear respiratory factor 1 (Homo sapiens) (UniProt Q16656). Nature of the assay: ATG_NRF1_CIS: Attagene CIS-FACTORIAL HepG2 Assay for human Nuclear Respiratory Factor 1 (NRF1) Orphan Gene (AID 2282987). The conditions noted are these: HepG2 NRF1 cis-element reporter, Attagene multiplex; actives raise or lower the signal. The procedure, abridged:
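Fluorescence intensity of labelled reporter cDNA fragments, resolved by capillary electrophoresis, served as readout for NRF1 cis-element activity. Transiently transfected HepG2 cells were dosed for 24 hours; activity in either direction was fitted against DMSO negative control.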

Assay [6] in a line: ATG_NFI_CIS: Attagene CIS-FACTORIAL HepG2 Assay for human Nuclear Factor I (NFI) (AID 2282989). The conditions noted are these: HepG2 cis-regulatory reporter, NFI response element transcription; actives raise or lower the signal. The method in brief: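 HepG2, transient MRTU, 24 h exposure; RNA→cDNA→PCR→FAM label→HpaI→CE fluorescence. Bidirectional fit, DMSO = baseline.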
Assay [7] has as its target Myc proto-oncogene protein (Homo sapiens) (UniProt P01106). Description: ATG_Myc_CIS: Attagene CIS-FACTORIAL HepG2 Assay for human Myelocytomatosis (Myc) Proto-Oncogene Transcription Factor (AID 2282990). Particulars: HepG2, Attagene cis-reporter transcription factor activity; actives raise or lower the signal. The procedure, abridged: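 Cells of the HepG2 human liver line bear multiple cis-driven reporter transcription units. Reporter mRNA after 24 h exposure is reverse-transcribed, amplified, labelled and resolved by capillary electrophoresis, with gain- or loss-of-signal fitting relative to DMSO.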

Assay [8] is described as follows: ATG_NF_kB_CIS: Attagene CIS-FACTORIAL HepG2 Assay for human Nuclear Factor Kappa B (NF-kB) (AID 2282991). Particulars: HepG2 Attagene cis-factorial NF-kB reporter mRNA; actives raise or lower the signal. The procedure, abridged: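 Endogenous transcription factor activity in HepG2 was captured via cis-regulated reporter constructs; after 24 h dosing, reporter mRNA was reverse-transcribed, amplified, fluorescently labelled and sized by capillary electrophoresis, with activity fitted bidirectionally relative to DMSO.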

The nature of assay [9]: ATG_NRF2_ARE_CIS: Attagene CIS-FACTORIAL HepG2 Assay for human Nuclear Factor Erythroid 2 Related Factor 2 (NFR2) response to Antioxidant Response Elements (ARE) (AID 2282992).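 As to AC50: reporter mRNA level measured by RT-PCR and capillary electrophoresis fluorescence.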 The conditions noted are these: HepG2 Attagene ARE/NRF2 reporter, transcription factor activity; actives raise or lower the signal. The method in brief: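 HepG2 cells transiently transfected with multiplexed cis-element reporter constructs, 24 h after chemical dosing; reporter mRNA quantified by RT-PCR, fluorescent primer extension, HpaI digestion and capillary electrophoresis. Bidirectional fit relative to DMSO.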

Assay [10] in a line: ATG_Oct_MLP_CIS: Attagene CIS-FACTORIAL HepG2 Assay for human Octamer-Binding Transcription Factor (Oct) (AID 2282993). The conditions noted are these: HepG2 Attagene cis-factorial Oct reporter, mRNA; actives raise or lower the signal. The method in brief:
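Multiplexed cis-reporter assay in human liver HepG2 cells, 24 h incubation. Reporter RNA amplified and labelled, then resolved by capillary electrophoresis; DMSO serves as negative control and baseline.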

The nature of assay [11]: ATG_M_06_TRANS: Attagene TRANS-FACTORIAL HepG2 Assay for M06 Transcription Factor (Internal Marker) (AID 2282983; active = hit-call score of the fitted dose curve at least 0.9, where 1 is the maximum;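 also: reporter transcript level by RT-PCR then capillary electrophoresis fluorescence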). Particulars: HepG2 Attagene TRANS M06 internal marker reporter. The method in brief: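 Internal-marker background readout from a multiplexed TRANS reporter system in HepG2; 24 h dosing; mRNA induction quantified by RT-PCR plus capillary electrophoresis fluorescence; DMSO as negative control and baseline.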

The target in assay [12] is Cellular tumor antigen p53 (Homo sapiens) (UniProt P04637). Description: ATG_p53_CIS: Attagene CIS-FACTORIAL HepG2 Assay for human p53 Transcription Factor (AID 2282994). Particulars: HepG2 p53 cis-element reporter, Attagene mRNA; actives raise or lower the signal. The procedure, abridged:
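HepG2 cells transiently transfected with cis-regulated multiple reporter transcription units, dosed 24 h. Reporter mRNA measured by RT-PCR, 6-FAM primer extension, HpaI digestion and capillary electrophoresis; bidirectional fit relative to DMSO.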

In assay [13] the target is Hepatocyte nuclear factor 4-alpha (Homo sapiens) (UniProt P41235). Nature of the assay: ATG_HNF4a_TRANS: Attagene TRANS-FACTORIAL HepG2 Assay for human Hepatocyte Nuclear Factor 4 alpha (HNF4a) (AID 2282982; active = hit-call score of the fitted dose curve at least 0.9, where 1 is the maximum). The conditions noted are these: HepG2 HNF4a transactivation reporter, mRNA readout. The procedure, abridged:
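Readout is fluorescent reporter-transcript fragments resolved by capillary electrophoresis after RT-PCR from HepG2 cells dosed for 24 h. Cells carried transfected GAL4-UAS reporter constructs measuring exogenous NR-GAL4 chimera activity; DMSO served as baseline.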

The target in assay [14] is Oxysterols receptor LXR-beta (Homo sapiens) (UniProt P55055). Nature of the assay: ATG_LXRb_TRANS: Attagene TRANS-FACTORIAL HepG2 Assay for human Liver X Receptor beta (LXRb) (AID 2282981; active = hit-call score of the fitted dose curve at least 0.9, where 1 is the maximum). The conditions noted are these: HepG2 Attagene TRANS GAL4-LXRb reporter, mRNA. The method in brief:
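Transient transfection HepG2 (multiplexed RTUs, GAL4-UAS); NR-Gal4 chimera; 24 h exposure; RNA → RT-PCR → 6-FAM primer extension → HpaI → CE; increase vs DMSO.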

Chain of Oxysterols receptor LXR-alpha (Homo sapiens) (Q13133 whole entry, looked up, the tested form may be a part): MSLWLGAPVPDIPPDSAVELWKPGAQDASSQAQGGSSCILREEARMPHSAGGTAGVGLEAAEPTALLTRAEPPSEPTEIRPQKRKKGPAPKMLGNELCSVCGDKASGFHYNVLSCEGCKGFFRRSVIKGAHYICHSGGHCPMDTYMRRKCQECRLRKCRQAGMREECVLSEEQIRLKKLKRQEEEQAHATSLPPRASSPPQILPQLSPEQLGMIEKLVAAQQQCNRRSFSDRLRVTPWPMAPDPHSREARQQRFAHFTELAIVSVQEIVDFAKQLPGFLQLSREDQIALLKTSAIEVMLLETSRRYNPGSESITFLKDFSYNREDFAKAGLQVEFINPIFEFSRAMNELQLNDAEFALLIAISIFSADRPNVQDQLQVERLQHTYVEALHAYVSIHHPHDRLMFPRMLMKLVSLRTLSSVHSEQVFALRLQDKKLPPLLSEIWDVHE
Chain of Hepatocyte nuclear factor 4-alpha (Homo sapiens) (P41235 whole entry, looked up, the tested form may be a part): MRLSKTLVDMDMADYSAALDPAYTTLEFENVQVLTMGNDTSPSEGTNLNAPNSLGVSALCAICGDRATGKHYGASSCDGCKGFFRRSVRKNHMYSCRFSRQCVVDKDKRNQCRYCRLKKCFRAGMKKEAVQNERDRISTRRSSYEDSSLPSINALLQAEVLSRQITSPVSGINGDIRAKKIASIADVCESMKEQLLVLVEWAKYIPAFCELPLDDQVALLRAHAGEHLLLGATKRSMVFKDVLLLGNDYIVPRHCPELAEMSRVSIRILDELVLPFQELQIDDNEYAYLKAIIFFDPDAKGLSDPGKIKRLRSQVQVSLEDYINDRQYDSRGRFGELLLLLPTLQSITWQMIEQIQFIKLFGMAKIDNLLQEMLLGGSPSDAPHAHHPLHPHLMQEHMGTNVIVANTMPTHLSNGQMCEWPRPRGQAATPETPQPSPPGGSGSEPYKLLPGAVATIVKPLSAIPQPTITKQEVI
Chain of Transcriptional activator Myb (Homo sapiens) (P10242 whole entry, looked up): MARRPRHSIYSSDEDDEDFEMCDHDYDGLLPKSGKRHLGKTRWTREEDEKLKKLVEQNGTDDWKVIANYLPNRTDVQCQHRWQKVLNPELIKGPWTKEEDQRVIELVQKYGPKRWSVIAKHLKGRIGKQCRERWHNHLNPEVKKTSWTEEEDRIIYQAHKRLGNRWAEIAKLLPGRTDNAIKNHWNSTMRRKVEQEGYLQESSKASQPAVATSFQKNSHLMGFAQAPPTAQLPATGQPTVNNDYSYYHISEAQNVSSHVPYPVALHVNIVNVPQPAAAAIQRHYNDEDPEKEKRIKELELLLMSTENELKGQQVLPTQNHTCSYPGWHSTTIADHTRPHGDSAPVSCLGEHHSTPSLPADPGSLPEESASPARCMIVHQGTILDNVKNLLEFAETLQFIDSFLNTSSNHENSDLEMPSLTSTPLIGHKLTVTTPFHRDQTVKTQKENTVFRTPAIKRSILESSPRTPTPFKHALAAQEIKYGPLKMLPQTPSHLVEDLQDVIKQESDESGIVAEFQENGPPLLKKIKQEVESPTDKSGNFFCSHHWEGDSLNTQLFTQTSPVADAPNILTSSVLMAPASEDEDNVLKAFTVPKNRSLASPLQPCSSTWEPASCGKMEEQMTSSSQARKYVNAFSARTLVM
Chain of Nuclear respiratory factor 1 (Homo sapiens) (Q16656 whole entry, looked up, the tested form may be a part): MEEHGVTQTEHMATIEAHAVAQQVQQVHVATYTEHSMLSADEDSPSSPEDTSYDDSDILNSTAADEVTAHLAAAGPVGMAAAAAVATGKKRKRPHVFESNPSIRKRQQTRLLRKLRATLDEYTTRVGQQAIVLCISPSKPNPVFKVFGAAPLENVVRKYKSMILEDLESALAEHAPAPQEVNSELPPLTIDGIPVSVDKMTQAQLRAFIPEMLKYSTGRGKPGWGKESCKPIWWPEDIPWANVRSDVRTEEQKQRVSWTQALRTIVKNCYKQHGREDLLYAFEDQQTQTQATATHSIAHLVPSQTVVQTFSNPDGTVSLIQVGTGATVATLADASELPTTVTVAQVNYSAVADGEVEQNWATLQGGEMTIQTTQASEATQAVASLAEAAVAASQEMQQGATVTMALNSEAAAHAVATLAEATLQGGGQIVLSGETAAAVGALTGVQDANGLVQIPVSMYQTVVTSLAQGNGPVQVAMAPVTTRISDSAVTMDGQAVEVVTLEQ
Chain of Myc proto-oncogene protein (Homo sapiens) (P01106 whole entry, looked up): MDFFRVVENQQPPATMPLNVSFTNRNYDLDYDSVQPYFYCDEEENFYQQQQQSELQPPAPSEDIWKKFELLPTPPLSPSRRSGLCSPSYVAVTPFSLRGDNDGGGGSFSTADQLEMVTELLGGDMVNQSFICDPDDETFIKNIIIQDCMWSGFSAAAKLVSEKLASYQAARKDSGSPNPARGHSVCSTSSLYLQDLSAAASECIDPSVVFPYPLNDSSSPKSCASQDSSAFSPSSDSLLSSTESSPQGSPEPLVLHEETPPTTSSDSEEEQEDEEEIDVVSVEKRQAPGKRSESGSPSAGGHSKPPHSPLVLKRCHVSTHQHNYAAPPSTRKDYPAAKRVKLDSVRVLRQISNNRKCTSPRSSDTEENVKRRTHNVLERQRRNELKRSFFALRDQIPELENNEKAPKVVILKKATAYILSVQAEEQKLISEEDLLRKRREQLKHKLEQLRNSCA
Chain of Cellular tumor antigen p53 (Homo sapiens) (P04637 whole entry, looked up): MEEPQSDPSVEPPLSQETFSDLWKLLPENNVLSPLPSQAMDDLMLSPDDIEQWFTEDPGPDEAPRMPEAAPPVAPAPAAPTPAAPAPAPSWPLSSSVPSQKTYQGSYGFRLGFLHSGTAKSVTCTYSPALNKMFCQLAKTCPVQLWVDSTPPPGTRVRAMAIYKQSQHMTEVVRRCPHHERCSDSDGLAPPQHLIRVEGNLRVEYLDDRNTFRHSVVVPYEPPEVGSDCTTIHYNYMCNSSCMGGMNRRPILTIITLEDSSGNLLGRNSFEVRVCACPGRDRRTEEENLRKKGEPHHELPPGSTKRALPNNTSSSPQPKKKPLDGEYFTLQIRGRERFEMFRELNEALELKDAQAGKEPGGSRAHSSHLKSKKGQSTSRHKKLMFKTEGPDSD
Chain of Oxysterols receptor LXR-beta (Homo sapiens) (P55055 whole entry, looked up, the tested form may be a part): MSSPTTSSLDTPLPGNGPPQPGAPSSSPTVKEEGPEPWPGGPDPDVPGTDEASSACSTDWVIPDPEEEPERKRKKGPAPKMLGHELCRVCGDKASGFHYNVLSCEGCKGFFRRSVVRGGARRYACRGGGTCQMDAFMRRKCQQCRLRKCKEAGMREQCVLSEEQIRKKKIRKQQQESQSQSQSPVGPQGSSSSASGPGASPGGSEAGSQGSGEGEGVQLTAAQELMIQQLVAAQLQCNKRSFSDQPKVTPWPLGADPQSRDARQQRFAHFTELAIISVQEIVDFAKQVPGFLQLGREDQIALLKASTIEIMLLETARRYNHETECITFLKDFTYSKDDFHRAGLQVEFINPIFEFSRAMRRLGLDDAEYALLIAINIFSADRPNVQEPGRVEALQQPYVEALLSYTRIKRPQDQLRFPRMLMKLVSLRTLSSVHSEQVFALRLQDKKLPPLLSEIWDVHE
Chain of Nuclear receptor subfamily 4 group A member 2 (Homo sapiens) (P43354 whole entry, looked up, the tested form may be a part): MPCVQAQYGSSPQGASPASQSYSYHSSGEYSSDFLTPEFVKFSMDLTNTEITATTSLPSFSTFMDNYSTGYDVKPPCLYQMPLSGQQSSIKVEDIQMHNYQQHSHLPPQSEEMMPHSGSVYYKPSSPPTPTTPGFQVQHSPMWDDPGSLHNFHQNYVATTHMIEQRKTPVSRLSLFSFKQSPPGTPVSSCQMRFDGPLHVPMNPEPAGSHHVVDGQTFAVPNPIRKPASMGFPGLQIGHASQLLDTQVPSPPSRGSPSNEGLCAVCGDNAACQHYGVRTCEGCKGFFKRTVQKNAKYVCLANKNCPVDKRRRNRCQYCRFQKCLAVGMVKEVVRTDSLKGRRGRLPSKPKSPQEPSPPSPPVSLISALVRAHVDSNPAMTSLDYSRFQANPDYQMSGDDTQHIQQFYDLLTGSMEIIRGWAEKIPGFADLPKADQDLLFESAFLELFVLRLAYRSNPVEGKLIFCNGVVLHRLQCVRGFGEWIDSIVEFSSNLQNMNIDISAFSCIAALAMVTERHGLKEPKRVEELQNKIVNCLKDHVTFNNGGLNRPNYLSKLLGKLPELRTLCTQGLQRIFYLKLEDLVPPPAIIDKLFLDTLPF

For `Cc1ccc2ccccc2n1`, the result in assay [1], in [2], in assay [3], in [4], in assay [5] and in assay [6] was inactive. In addition, the compound was classed as inactive in assay [7], in assay [8], in [9] and in assay [10].

On to `CCCC1CCC(=O)O1` (stereo unspecified), for which the outcome in assay [1], in assay [11], in assay [3], in assay [4], in assay [6] and in assay [7] was inactive. For the same compound, the outcome in [8], in [9] and in [12] was inactive.

For `CCC/C=C/C=O`, the call in [1], in assay [3], in assay [4], in assay [5], in [6] and in assay [7] was inactive. Also, the compound was called inactive in [10]. For the same compound, the AC50 (as a rule, the midpoint of the concentration-response curve, whichever way the signal moves) in [9] was 30.5 µM (active).

`CCCOCC(C)O` (stereo unspecified): the outcome in [1], in assay [13], in [11], in [4], in assay [5] and in [7] was inactive. The compound was classed as inactive in [9] and in assay [10].

Regarding `O=C[C@@H](O)[C@H](O)[C@H](O)CO`, the result in assay [1], in [11], in assay [4], in [5], in [6] and in assay [7] was inactive. Further, the compound was classed as inactive in [9] and in assay [10].

Regarding `NCCCN1CCOCC1`, the outcome in assay [14], in assay [11], in [3], in assay [4], in assay [5] and in [7] was inactive. Further, in assay [9], the compound was classed as inactive.

Consider `O=C(O)CN(CCN(CC(=O)O)CC(=O)O)CCN(CC(=O)O)CC(=O)O`, for which the compound was called inactive in assay [14], in assay [13], in assay [11], in assay [3], in assay [4] and in assay [5]. Further, the call in assay [6], in [7], in [8], in [9], in assay [10] and in assay [12] was inactive.

With `CCC(=O)OCCC(C)CCC=C(C)C` (stereo unspecified), the compound was called inactive in [14], in assay [13], in assay [2], in assay [3], in assay [4] and in [5]. The compound was classed as inactive in [6], in assay [7], in [8], in assay [10] and in [12]. For the same compound, the AC50 in assay [9] is 63.9 µM (active).

In the case of `O=C(O)CCCCCCCC(=O)O`, the result in [13], in assay [11], in assay [2], in [4], in assay [5] and in assay [6] was inactive. Also, the compound was classed as inactive in assay [7], in assay [8], in assay [9], in assay [10] and in assay [12].

Regarding `CCCCCCCCCCCCCCCC(=O)OC[C@H](O)[C@H]1OC(=O)C(O)=C1O`, the compound was classed as inactive in assay [14], in assay [13], in [11], in assay [3], in assay [4] and in [6]. Also, the call in assay [7], in [8], in assay [10] and in assay [12] was inactive. In addition, the AC50 in assay [9] is 66.8 µM (active).

For the compound `C=CC(=O)OCCOCCOCC`, the compound was called inactive in assay [13], in [11], in assay [2], in assay [4], in [5] and in [6]. Moreover, the compound was classed as inactive in assay [7], in assay [10] and in assay [12]. Further, the concentration at half-maximal activity (AC50) in assay [8] was 9.52 µM (active); in assay [9] it was 26 µM (active).

Take `c1cc(C(c2ccc(OCC3CO3)cc2)c2ccc(OCC3CO3)cc2)ccc1OCC1CO1` (stereo unspecified): the result in [14], in assay [13], in assay [11], in assay [2], in assay [3] and in assay [4] was inactive. Moreover, the result in [7] and in assay [9] was inactive. Besides, the AC50 in [5] was 24 µM (active); in [8], 100 µM (active); in assay [10] it was 24.8 µM (active); in assay [12], 11.8 µM (active).

Turning to `O=Cc1ccc(Cl)c([N+](=O)[O-])c1`, the call in assay [14], in [13], in assay [11], in [8] and in [10] was inactive. Also, the AC50 in assay [4] was 144 µM (active); in assay [6], 160 µM (active); in [7], 100 µM (active); in assay [9], 179 µM (active); in assay [12] it was 54.5 µM (active).

In the case of `CCCCCCCCCCCCN(CCCCCCCCCCCC)CCCCCCCCCCCC`, the compound was classed as inactive in [14], in assay [11], in assay [2], in assay [4], in [5] and in [6]. Moreover, the call in assay [7], in assay [8], in [9], in assay [10] and in assay [12] was inactive.

In the case of `C=COCCOCCOCCOC=C`, the compound was called inactive in assay [13], in assay [11], in [2], in assay [4], in assay [5] and in assay [6]. Further, the result in assay [7], in [8], in assay [9], in assay [10] and in assay [12] was inactive.

Regarding `Clc1cccc(Cl)n1`, the call in assay [14], in assay [13], in assay [2], in assay [4], in assay [6] and in assay [7] was inactive. In addition, the call in [8], in assay [10] and in assay [12] was inactive.

Take `COc1ccc(O)cc1`: the compound was called inactive in assay [14], in assay [2], in assay [3], in [4], in [5] and in assay [6]. The outcome in assay [7], in [8], in assay [9], in [10] and in assay [12] was inactive.
